DT40 TDP1 CPT: qHTS for Inhibitors of human tyrosyl-DNA phosphodiesterase 1 (TDP1): qHTS in cells in presence of CPT | 420,000 tested, 12% active | chicken DT40 Tdp1-/-;hTDP1 cells + 20 nM CPT, ATP luminescence, 48 h | AID 686979, 2013 | Potency, µM (doses to about 46.2 µM), actives largely listed as inhibitors; also: nearly all actives have a fitted effect of over 55% in size
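Cell growth measured by CellTiter-Glo luminescence after a minimum 48 h, 37 C compound exposure with 20 nM CPT in Tdp1-knockout DT40 cells stably expressing hTDP1, seeded 400/well; qHTS titration format.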
HT1080NT lethal: qHTS for induction of synthetic lethality in tumor cells producing 2HG: qHTS for the HT-1080-NT fibrosarcoma cell line; HT-1080-NT fibrosarcoma viability, CellTiter-Glo ATP luminescence, 48 h; AID 686970, 2013; Potency, µM (series often up to 46.1 µM), most hits filed as cytotoxic; 360,000 tested, 1.6% active;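 also: NT is the 2HG producing partner of a matched IDH1 knockdown line; nearly all actives have a fitted effect of over 55% in size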
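Fibrosarcoma NT cells, 750 per well in 5% FBS RPMI, were exposed to compound for 48 hours. Viability: CellTiter-Glo luminescence.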
IL-1B inflam inh: qHTS for Inhibitors of Inflammasome Signaling: IL-1-beta AlphaLISA Primary Screen; 360,000 tested, 4.7% active; activity change, % at 57.5 µM; THP-1 LPS/ATP IL-1B secretion, AlphaLISA, 16 h; stronger effect = lower value; AID 743279, 2014; in the data active = activity change below about -50%; inconclusive = mostly about -30% to -49%
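THP-1 cells pretreated 1 hr with compounds (up to 57.5 uM final), then stimulated with LPS (250 ng/mL final) plus ATP (1.25 mM final); secreted IL-1B measured by AlphaLISA after 16 hr, decreased signal indicating inhibition.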
HT1080 IDH1KD tx: qHTS for induction of synthetic lethality in tumor cells producing 2HG: qHTS for the HT-1080-IDH1KD cell line; Potency, µM (doses to about 46.1 µM), usual class: cytotoxic; HT-1080 IDH1 knockdown viability, ATP luminescence, 48 h; 360,000 tested, 2% active
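% activity derives from luminescence (CellTiter-Glo), normalised to DMSO and no-cell wells. HT-1080-IDH1KD cells, 750/well, had 48 h compound exposure at 37 °C.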
TDP1 cell noCPT: qHTS for Inhibitors of human tyrosyl-DNA phosphodiesterase 1 (TDP1): qHTS in cells in absence of CPT | DT40 Tdp1-/- hTDP1 cells, no CPT, ATP luminescence, 48 h | Potency, µM (titrated, usually from 46.2 µM), usual class: inhibitors | 420,000 tested, 15% active | AID 686978, 2013; also: nearly all actives have a fitted effect of over 55% in size
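DT40 Tdp1-/-;hTDP1 cells, no CPT (DMSO vehicle only), 400 cells/well; compounds pin-transferred; ≥48 hr, 37 °C; CellTiter-Glo 30 min RT dark, luminescence read.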
A number is an active result; i = inactive; ? = inconclusive; nt = no result given; [ ] = another dose, or the depositor's remark. Rows were chosen to be rich in hits. Some 19% of all compounds tested hit in one or more screens of this group. Unless noted, calls follow the shape of the dose curve; as a rule, active = well fitted curve in the direction sought with a large enough effect; inconclusive = small, poorly fitted or top-dose-only effect, or another doubt; inactive = no such curve, though single readings can be large; an effect the other way counts as inactive or inconclusive.

SMILES | DT40 TDP1 CPT | HT1080NT lethal | IL-1B inflam inh | HT1080 IDH1KD tx | TDP1 cell noCPT
COCCNc1ncnc2c1cnn2Cc1ccc(Cl)cc1 | ? | i | i | i | ?
O=C(CCS(=O)(=O)c1ccc(Cl)cc1)N1CCN(S(=O)(=O)c2cccs2)CC1 | i | i | i | i | i
Cc1nnc(N2CCN(C(=O)NC(C)C)CC2)c2nn(-c3ccccc3)c(C)c12 | i | nt | nt | nt | i
Cc1ccc(-n2ncc(C(=O)NCCCN3CCc4ccccc4C3)c2C2CCN(C(=O)OC(C)(C)C)CC2)c(C)c1 | 21µM | nt | nt | nt | 21µM
CCOc1ccc(S(=O)(=O)N2CCN(C(=O)c3cc4c(s3)CCCC4)CC2)cc1 | 16µM | i | i | i | ?
CC1(C)CC(=O)C(C=Nc2ccc(O)c(N=CC3=C(O)CC(C)(C)CC3=O)c2)=C(O)C1 | 16µM | i | i | i | ?
CCOc1ccccc1NC(=O)CSc1ccc(-c2ccco2)nn1 | ? | i | i | i | ?
CCCCc1nc2ccccc2n2c(-c3ccc(OC)cc3)c3c(=O)n(C)c(=O)n(C)c3c12 | ? | nt | nt | nt | 18µM
CCOc1ccc(C(C#N)N2CCOCC2)cc1OC (stereo unspecified) | i | i | i | i | i
COC(=O)c1nnn(CC(=O)Nc2ccc(Br)c(C)c2)c1N | i | nt | nt | nt | i
CCCC1=[N+](CC(=O)c2ccccc2)CCn2cccc21 | 23.1µM | i | i | i | 25.9µM
Cc1ccc(CNc2ncnc3c2cnn3-c2ccccc2)cc1 | i | i | i | ? | i
CC(O)(COc1ccccc1)c1ccc2c(c1)CN(Cc1ccc3nsnc3c1)CCO2 (stereo unspecified) | i[9.04 µM] | nt | nt | nt | i
COc1ccccc1N(Cc1cc(=O)[nH]c2ccccc12)C(=O)c1cccc([N+](=O)[O-])c1 | 21µM | i | i | i | ?
O=C(CSc1nc2ccccc2n1Cc1ccccc1F)NCc1ccccc1 | ? | nt | nt | nt | 16µM
O=c1cc(N2CCCCCC2)[nH]c(=O)n1-c1ccccc1Cl | i | i | i | i | i
Cc1ccnn1CCC(=O)N1CCCC(Nc2ccc(F)c(F)c2)C1 (stereo unspecified) | i | i | i | i | ?
CCN(N=O)c1ccc(C=C2C=Cc3ccccc32)cc1 | i | i | -66 | i | i
Cc1ccccc1CN1C(=O)c2ccccc2Sc2ccc(C(=O)NCCc3ccccc3)cc21 | 16µM | nt | nt | nt | 21µM
Cc1sc2ncnc(SCC(=O)NC(C)C(C)C)c2c1C (stereo unspecified) | 16µM | i | i | i | 16µM
C(=N\Nc1nc2ccccc2[nH]1)/c1ccc2c(c1)OCCO2 | ? | i | i | ? | ?
Cc1ccc(-c2cn3c4c(=O)n(C)c(=O)n(C)c4nc3n2-c2cccc(Cl)c2)cc1 | i | nt | nt | nt | i
COc1cc(-c2nnc(SCc3cc(=O)oc4cc(C)ccc34)o2)cc(OC)c1OC | ? | i | i | i | 29µM
CC(=O)O[C@@]1(C(C)=O)CCC2C3C=C(Cl)C4=CC(=O)C5CC5[C@@]4(C)C3CC[C@]21C (stereo partly specified) | 20.6µM | nt | nt | nt | 20.6µM
Cc1cc2nc3c(=O)n(CCc4ccccc4)c(=O)[nH]c3nc2cc1N | i | i | ? | i | 21µM
SMILES | DT40 TDP1 CPT | HT1080NT lethal | IL-1B inflam inh | HT1080 IDH1KD tx | TDP1 cell noCPT
CCOc1ccc(C(=O)NN2CCOCC2)cc1 | i | i | i | i | i
COc1ccc(C)cc1S(=O)(=O)N(CC(=O)Nc1cccc([N+](=O)[O-])c1)c1cc(C)cc(C)c1 | i | i | i | ? | ?
COC(=O)c1ccc(/C=N\NC(=O)CC(=O)NCCc2ccccc2)cc1 | i | i | i | i | 13µM
O=C(CNS(=O)(=O)c1ccccc1)NCC(=O)OCc1ccc(Br)cc1 | 21µM | i | i | i | ?
COc1ccc(C(=O)Cn2c(=O)c(-c3cc(C)ccc3NC(C)=O)nc3ccccc32)cc1 | i | nt | nt | nt | i
O=S(=O)(c1ccccc1)N1CCC2(CC1)CN(c1ccncc1)C2 | ? | nt | nt | nt | 9.2µM
COc1ccc(CCc2cc(OC)c(OC)c(OC)c2)cc1 | 0.82µM | 1.6µM | i | ? | 0.58µM
CN(CC(=O)Nc1ccc(Cl)c(Cl)c1)CC(=O)N1CCCCCC1 | ? | i | i | i | 26µM
CCOC(=O)C1=C(N)Oc2ccc3ccccc3c2C1c1ccc(O)cc1 (stereo unspecified) | ? | i | i | i | ?
CCOc1ccc(NS(=O)(=O)c2ccc(C(=O)N(C)Cc3cccc(OC)c3OC)cc2)cc1 | 14.6µM | i | i | i | 14.6µM
COc1cccc(N2CCN(C(=O)c3[nH]c(C)c(C(C)=O)c3C)CC2)c1 | 5.62µM | 7.08µM | i | 5.62µM | 4.47µM
C[C@@H]1CN([C@H](C)CO)C(=O)CCCn2nncc2CO[C@H]1CN(C)Cc1ccc(O)cc1 | i | i | i | i | i
COc1cc2c(cc1OC)C(=O)N1[C@H]3c4cc(Cl)ccc4OC[C@@H]3[C@H](c3ccccc3)[C@]1(C)C(=O)N2 | 21µM | i | -50 | ? | 18µM
Cc1nc(-c2ccc(S(=O)(=O)Nc3ccc(C)c(N(C)C)c3)cc2)co1 | 7.3µM | nt | nt | nt | 18µM
CC1(C(=O)Nc2ccc3[nH]ncc3c2)CCN1C(=O)C1(c2ccccc2)CC1 (stereo unspecified) | 8.2µM | i | i | i | i
C=C(C)Cn1c(C2CC(=O)N(Cc3ccccc3)C2)nc2ccccc21 (stereo unspecified) | ? | i | i | i | ?
Cc1cc(NS(=O)(=O)c2ccc(NC(=O)/C=C/c3ccc(C)o3)cc2)nc(C)n1 | 15µM | i | i | i | 18µM
Cc1noc(C)c1COc1ccccc1C(=O)N(C)Cc1ccco1 | ? | i | i | i | ?
O=C(Nc1ccccc1C(F)(F)F)NC1(C(=O)N2CCOCC2)CCCCC1 | ? | i | i | i | ?
